Source: the supplement of paper PMC4237247
Where a name gives a salt, the structure may show the parent alone.

system: HeLa; test: percent cells in G2/M phase; higher = more G2/M arrest; conditions: 10 µM; 20 h
Protocol: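 HTS of 79,827 drug-like compounds at 10 uM. HeLa cells in 384-well plates were treated for 20 h, fixed, stained with Vybrant DyeCycle Green and scanned on an Acumen eX3 cytometer to give per-well cell cycle profiles (% cells in each phase). The plate Z' was 0.51. Only hits are listed: G1 hits >4 SD and S hits >5 SD from the mean.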

Row | SMILES | percent cells in G2/M phase
1 | COc1c(C)c2c(c(O)c1C/C=C(\C)CCC(=O)O)C(=O)OC2 [Mycophenolic acid] (hit class: S-phase inhibitor) | 28.6%
2 | COc1ccc(C(=O)c2coc3ccc(OC)cc3c2=O)cc1 (hit class: G1-phase inhibitor) | 19%
3 | Cn1c(SCc2ccccc2)nc2ccccc2c1=O (hit class: S-phase inhibitor) | 15.4%
4 | c1ccc2c(c1)Nc1nc3ccccc3nc1O2 (hit class: G1-phase inhibitor) | 21.4%
5 | COc1[nH]c2ccccc2c1C=NO (hit class: S-phase inhibitor) | 12.8%
6 | C[C@@H]1CCC[C@H](C)N1NC(=O)c1ccc(Cl)c(S(N)(=O)=O)c1 [Clopamide] (hit class: G1-phase inhibitor) | 15.9%
7 | COc1ccc(CSc2nncn2N)cc1 (hit class: S-phase inhibitor) | 15.1%
8 | CC[C@@H](C(=O)[C@@H](C)[C@@H](O)[C@H](C)CCc1ccc(C)c(O)c1C(=O)O)[C@H]1O[C@](CC)([C@H]2CC[C@](O)(CC)[C@H](C)O2)C[C@@H]1C [Lasalocid sodium salt] (hit class: G1-phase inhibitor) | 16.8%
9 | O=C(COc1ccc(Cl)cc1)NC(Cc1c[nH]c2ccccc12)C(=O)O (configuration not stated) (hit class: G1-phase inhibitor) | 20.6%
10 | O=C1c2c(O)ccc(O)c2C(=O)c2c(NCCNCCO)ccc(NCCNCCO)c21 [Mitoxantrone dihydrochloride] (hit class: G1-phase inhibitor) | 0.73%
11 | CC(=O)C1=C(O)C(=O)N(CC(=O)O)C1c1ccccc1F (configuration not stated) (hit class: S-phase inhibitor) | 12.9%
12 | Cc1ccc(-c2cc(-c3ccccc3Cl)[nH]n2)c(O)c1 (hit class: G1-phase inhibitor) | 17.1%
13 | CCN(CC)Cc1c(O)ccc2c(=O)c(-c3ccccc3)coc12 (hit class: S-phase inhibitor) | 17%
14 | Cc1cc([N+](=O)[O-])ccc1NCc1ccc(F)c(F)c1 (hit class: G1-phase inhibitor) | 18.3%
15 | Cc1cc(N2CCCCC2)c(F)cc1[N+](=O)[O-] (hit class: S-phase inhibitor) | 22.3%
16 | C[C@@H]1C[C@H]2[C@@H]3C[C@H](F)C4=CC(=O)C=C[C@]4(C)[C@@]3(Cl)[C@@H](O)C[C@]2(C)[C@H]1C(=O)COC(=O)C(C)(C)C [Clocortolone pivalate] (hit class: S-phase inhibitor) | 30.1%
17 | Nc1ccn([C@H]2CC[C@@H](CO)O2)c(=O)n1 [Zalcitabine] (hit class: S-phase inhibitor) | 29.8%
